Results on 58 compounds are retold here after PubChem BioAssay AID463173 (ICCB-Longwood Screening Facility, Harvard Medical School, 2010).

Out of some 52,000 compounds screened, about 4,300 (8.3%) were called active. Rule as the data show it: active = survival mostly below about 52% (no sharp cut-off); inactive = mostly above about 56%. The entries come from a sample that favours actives as a whole.

The assay deals with DeltatarO mutant. In words: growth inhibition of S. aureus wild type versus tarO mutant, primary screen, teichoic acid synthesis inhibitors, RN4220, OD600 (AID 463173). The note with it: OD600, 18 h, active compounds read low, screened at 18.75 µg/mL (by protocol).
Take `COc1cc(-c2nc3cnccn3c2Nc2ccc(C(C)C)cc2)ccc1O`: the survival is 66% (inactive).

On to `Cc1cc2nn(-c3ccccc3)nc2cc1NC(=O)c1cccc2c(Cl)cccc12`, for which the survival was 43% (active).

As to `COc1ccc(-n2ccnc(NCc3cccs3)c2=O)cc1`, the survival is 20% (active).

For the compound `CSc1nnc(NC(=O)c2cc(=O)c3cc(C)c(C)cc3o2)s1`, the survival was 52% (inactive).

`Cc1ccc2c(=O)cc(C(=O)NCc3ccccc3)oc2c1`: the survival is 39% (active).

Consider `CCOc1cccc(NC(=O)CSc2ncc(-c3ccc(Cl)cc3)[nH]2)c1`, for which the survival is 39% (active).

`O=C(CSc1nc2ccccc2n1CC(=O)Nc1ccc(F)cc1F)Nc1ccc(F)cc1`: the survival is 89% (inactive).

With `Cc1c[n+](CC(=O)c2ccccc2)c(C)cn1`, the survival is 101% (inactive).

Regarding `CCc1ccccc1NC(=O)c1noc2c1CC(C(C)(C)C)CC2` (stereo not drawn), the survival was -6% (active).

For `Cc1cn2c(=O)cc(COC(=O)c3ccc(NC(=O)c4ccccc4C)cc3)nc2s1`, the survival is 101% (inactive).

Regarding `CCNS(=O)(=O)c1ccc(NC(=O)CSc2nc(-c3ccco3)cc(C(F)(F)F)n2)cc1`, the survival was 36% (active).

Regarding `COc1ccc(CNc2nc(-c3ccccc3)nn2C(=O)c2ccccc2OC)cc1`, the survival was 102% (inactive).

As to `CC(C)CC(=O)Nc1nnc(S(=O)(=O)N2CCc3ccccc32)s1`, the survival is 74% (inactive).

For `CCOc1ccccc1OCCCCn1c(-c2ccc(Cl)cc2)nc2ccccc2c1=O`, the survival is 45% (inactive).

On to `COC(=O)c1ccc(NC(=O)c2nn(C)c3c2CS(=O)(=O)c2ccccc2-3)cc1`, for which the survival was 81% (inactive).

On to `COc1ccc(S(=O)(=O)c2cnc3ccc(Cl)cc3c2N2CCCCC2C)cc1` (stereo not drawn), for which the survival was 134% (inactive).

Regarding `O=C(Nc1ccc2oc(-c3cccnc3)nc2c1)c1ccc(-c2ccc(OC(F)(F)F)cc2)o1`, the survival was 79% (inactive).

Turning to `N#Cc1c2c(c(-c3ccccc3)[nH]c1=S)CCCC2`, the survival was 91% (inactive).

Consider `Cc1ccc2c(c1)c1c3n2CCN(C(=O)Cn2c(-c4ccccc4)noc2=O)C3CCC1` (stereo not drawn), for which the survival is 90% (inactive).

Regarding `COc1ccccc1N1CCN(c2ncnc3c2nc2n3CCCC2)CC1`, the survival is 67% (inactive).

`CNC(=O)Cc1nc2ccccc2[nH]1`: the survival was 87% (inactive).

Consider `CCN(CC)S(=O)(=O)c1cccc(C(=O)Nc2ccccc2C(=O)Nc2ccc(OC)cc2)c1`, for which the survival is 78% (inactive).

Turning to `CCOc1ccc(NC(=O)CC2C(=O)N(c3cccc(C)c3)C(=O)N2Cc2cccs2)cc1` (stereo not drawn), the survival was 89% (inactive).

With `COc1cc(Cl)c(C)cc1NC(=O)c1cnc(N2CCOCC2)c2ccccc12`, the survival was 71% (inactive).

In the case of `COc1ccc2c(c1)c1c(c(=O)n(CCc3ccccc3)c(=O)n1Cc1cccc(C)c1)n2C`, the survival was 70% (inactive).

As for `O=C1CN(C(=O)C2CCCCC2)C(c2ccccc2)c2cc(F)ccc2N1` (stereo not drawn), the survival was 70% (inactive).

`CCOc1ccc(CCNC(=O)c2ccc(Cn3c(=O)c4cccn4c4cccnc43)cc2)cc1`: the survival was 93% (inactive).

For `O=C(CSc1ncc2c(n1)-c1ccccc1N(Cc1ccc(F)cc1)S2(=O)=O)NCc1ccccc1`, the survival is 87% (inactive).

In the case of `Cc1cccc(Nc2cc(C)nc3nc(Cc4ccc(Cl)cc4)nn23)c1`, the survival was 36% (active).

With `COc1ccc(-c2cn3c(n2)sc2cc(C(=O)NCc4cccs4)ccc23)cc1`, the survival is 55% (active).

As for `CC(C)c1ccc(OCC(=O)Nc2ccc(S(=O)(=O)Nc3ncccn3)cc2)cc1`, the survival was 75% (inactive).

Turning to `COc1ccc(CCNC(=O)CCCn2nc(C)c3sc4ccccc4c3c2=O)cc1OC`, the survival is 83% (inactive).

For the compound `CN1CCN(C(CNC(=O)C(=O)Nc2ccccc2)c2ccc3c(c2)OCO3)CC1` (stereo not drawn), the survival is 67% (inactive).

On to `O=C(CSc1nc2ccccc2n1Cc1ccccc1)Nc1ccccn1`, for which the survival was 81% (inactive).

For `Cn1c(=O)c2c(nc(NCc3ccccc3)n2Cc2ccc(Cl)c(Cl)c2)n(C)c1=O`, the survival is 42% (inactive).

For the compound `CN(C)c1ccc(-c2nnc(SCC3CCCO3)n2C)cc1` (stereo not drawn), the survival was 82% (inactive).

Take `Cc1c(NC(=O)c2cc(=O)c3ccccc3o2)c(=O)n(-c2ccccc2)n1C`: the survival is 67% (inactive).

`Cc1ccc(Cl)cc1N1CCN(CCNC(=O)Nc2ccc(Cl)cc2)CC1`: the survival is -4% (active).

`Cc1c(CCNC(=O)c2ccc(Br)o2)sc2nc(-c3ccc(Cl)cc3)nn12`: the survival is 75% (inactive).

Take `CC(=O)N1CCc2c(sc3nc(SCC(N)=O)n(-c4ccc(F)c(Cl)c4)c(=O)c23)C1`: the survival was 75% (inactive).

With `COc1ccc(-c2nc(CSCC(=O)N3CCN(c4ccccc4)CC3)c(C)o2)cc1`, the survival was 60% (inactive).

Turning to `Cc1cccc(CNC(=O)CCn2ccc3cc(S(=O)(=O)N4CCCC4)ccc32)c1`, the survival was 87% (inactive).

As to `CCOC(=O)N1CCc2c(sc3c2c(=O)n(-c2ccc(Cl)cc2)c(=O)n3CC(C)C)C1`, the survival was 94% (inactive).

In the case of `COc1ccc(CNC(=O)Cn2c(=O)nc(-c3ccccc3F)c3cc(Cl)ccc32)cc1`, the survival was 72% (inactive).

As to `CCOC(=O)c1c(C)oc2nc(C)nc(NCC3CCN(Cc4ccc(C)cc4)CC3)c12`, the survival was 91% (inactive).

Regarding `Cc1ccccc1C(=O)Nc1c(C(=O)Nc2cccc(F)c2)oc2ccccc12`, the survival is 46% (active).

With `O=S(=O)(CCN1CCOCC1)c1ccc(Oc2ccc(S(=O)(=O)CCN3CCOCC3)cc2)cc1`, the survival was 70% (inactive).

Take `Cc1ccc(C)c(N2CCN(CCCNC(=O)c3ccc4nc(N5CCCCC5)sc4c3)CC2)c1`: the survival was 71% (inactive).

Regarding `O=C(COc1ccc(F)cc1)NCCc1nc2ccccc2[nH]1`, the survival was 57% (active).

As for `COC(=O)c1ccc(-c2ccc(/C=N/NC(=O)CC3(C)OCCCO3)o2)cc1`, the survival was 96% (inactive).

Consider `CCOc1ccc(C(=O)Nc2ccc(Cl)c(-c3nc4cc(C)cc(C)c4o3)c2)cc1`, for which the survival is 66% (inactive).

Turning to `CN(C)c1ccc(-c2nc(-c3ccncc3)no2)cc1[N+](=O)[O-]`, the survival is 81% (inactive).

Turning to `C=CCNc1nc(C(C)C)nc2c1nnn2Cc1ccccc1`, the survival is 86% (inactive).

For `CC(C)c1nnc(NC(=O)c2nc(SCc3ccc(F)cc3)ncc2Cl)s1`, the survival is 24% (active).

As for `Cc1ccc2occ(CC(=O)N(Cc3ccc(Cl)cc3)C3CCS(=O)(=O)C3)c2c1` (stereo not drawn), the survival is 64% (inactive).

With `Cc1cccc(CNC(=O)c2ccc(C)c(-n3c(C)nc4cccnc43)c2)c1`, the survival was 67% (inactive).

For the compound `CCOC(=O)c1cccc(NC(=O)C2CCN(S(=O)(=O)c3cn(C)cn3)CC2)c1`, the survival was 102% (inactive).

As for `Cc1cc(=O)n2c(C(=O)Nc3ccc(Br)cc3)c(C(=O)Nc3ccccc3)sc2n1`, the survival is 62% (inactive).
